Assay outcomes (PubChem)
Only a selection was taken, and hits are over-represented in it overall.
VP16 counter: VP16 counterscreen qHTS for inhibitors of ROR gamma transcriptional activity | Drosophila S2 Gal4-VP16 UAS-luciferase, luminescence, 20 h | Potency, µM (highest dose often 53.6 µM), for inactives: at the top dose activity, negative = inhibition, usual class: inhibitors | 310,000 tested, 3.5% active;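 also: Gal4-VP16 expression switched on by copper sulfate through the metallothionein promoter; potency is read from the fitted curve at half-maximal effect; % is scaled to controls: 0 for no effect and ±100 for the full control effect; nearly all actives have a fitted effect of over 50% in size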
ERG-DNA inh: qHTS for Small Molecule Inhibitors of the ERG Ets/DNA interaction; 370,000 tested, 0.028% active; AID 624246, 2012; Transcriptional regulator ERG (Homo sapiens), P11308; fluorescence polarization, His-ERG Ets domain / labelled DNA; Potency, µM (series often up to 76.9 µM), for the others: at the top dose FP activity, negative = inhibition, usual class: inhibitors; active = well fitted inhibition curve with a large enough effect in the polarisation, with a control signal flat; inconclusive = small, poorly fitted or top-dose-only effect, or effect the other way, or a change in a side signal; inactive = no such curve, though single readings can be large or run the other way; the % refers to the polarisation;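 also: polarization taken with two DNA probes labelled with fluorescein and Texas red; potency is read from the fitted curve at half-maximal effect; % of control where 0% means no effect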
Target sequence (P11308 whole entry, looked up, the tested form may be a part): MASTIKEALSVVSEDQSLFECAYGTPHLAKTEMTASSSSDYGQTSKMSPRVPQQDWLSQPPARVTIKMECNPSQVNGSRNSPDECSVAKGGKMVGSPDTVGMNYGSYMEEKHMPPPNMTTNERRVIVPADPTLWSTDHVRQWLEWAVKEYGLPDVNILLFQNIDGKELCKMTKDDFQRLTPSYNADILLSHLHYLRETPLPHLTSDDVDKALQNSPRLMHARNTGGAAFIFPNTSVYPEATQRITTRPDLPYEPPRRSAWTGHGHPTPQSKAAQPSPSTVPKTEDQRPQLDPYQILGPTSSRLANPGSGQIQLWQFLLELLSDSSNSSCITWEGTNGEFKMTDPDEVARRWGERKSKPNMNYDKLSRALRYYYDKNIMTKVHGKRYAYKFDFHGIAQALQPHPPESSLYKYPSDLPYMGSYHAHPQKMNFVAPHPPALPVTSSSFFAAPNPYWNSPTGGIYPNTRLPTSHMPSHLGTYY
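His-tagged ERG Ets domain (1 uM in the protein solution; 300mM KCl, 50mM Tris-HCl, 1mM EDTA, 1mM DTT, pH 7.5) received compound, then a probe mix of 5 nM fluorescein-DNA and 100nM Texas-615-DNA. Fluorescence polarization was read for both dyes.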
RORg inh: qHTS for inhibitors of ROR gamma transcriptional activity | Potency, µM (top dose mostly 53.6 µM), for inactives: top-dose activity change, negative = inhibition, actives largely listed as inhibitors | 310,000 tested, 5.4% active | Drosophila S2 Gal4-RORgamma UAS-luciferase reporter, 20 h | Nuclear receptor ROR-gamma (Mus musculus), P51450; also: potency is read from the fitted curve at half-maximal effect; % is scaled to controls: 0 for no effect and ±100 for the full control effect; nearly all actives have a fitted effect of over 60% in size
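Stably transfected Drosophila Schneider cells are the test system, with ROR gamma fused to Gal4 and luciferase under UAS control; luminescence is read after 20 hr of 700 uM copper sulfate induction at ambient temperature.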
a7 integrin act: qHTS for Activators of Integrin-Mediated Alleviation for Muscular Dystrophy; alpha7betagal myoblasts, beta-gal FDG fluorescence, 48 h; Potency, µM (highest dose often 38.3 µM), without a hit: top-dose activation, usual class: activators; 350,000 tested, 0.064% active; AID 624291, 2012;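 also: potency is read from the fitted curve at half-maximal effect; 100% = response of the positive control SU9516; nearly all actives have a fitted effect of over 60% in size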
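alpha7betagal+/- myoblasts (passage 13, 250/well) treated 48 h at 37C with compounds at 1:260 dilution of DMSO stock. Lysed, then beta-galactosidase activity read as FDG fluorescence (ex 480/em 540) after 30 min, with pre-read for autofluorescence.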
Giardia killer: Small Molecules that selectively kill Giardia lamblia: qHTS | Giardia lamblia trophozoite viability | activity change, % at 7.66 µM, hits read low | 340,000 tested, 0.15% active | AID 540267, 2011; in the data active = activity change below about -80%; inconclusive = between about -30% and that limit;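 also: parasites exposed to compound for two days anaerobically before the ATP read; % is scaled to controls: 0 for no effect and ±100 for the full control effect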
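Luminescence from cellular ATP indicates surviving trophozoites (100 cells/well) following 48 hrs anaerobic compound treatment at 37 deg C; signal develops 15-30 min at room temperature.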
An asterisk follows results filed as active; u = inconclusive; x = not tested or not shown. Unless noted, calls follow the shape of the dose curve; as a rule, active = well fitted curve in the direction sought with a large enough effect; inconclusive = small, poorly fitted or top-dose-only effect, or another doubt; inactive = no such curve, though single readings can be large; an effect the other way counts as inactive or inconclusive.

SMILES	VP16 counter	ERG-DNA inh	RORg inh	a7 integrin act	Giardia killer
CCc1ccc(NC(=S)Nc2cc(C(=O)O)ccc2N2CC3CC(C2)c2cccc(=O)n2C3)cc1 (stereo not drawn)	u	-5.0%	10µM*	-5.0%	u
NC(=S)N=Nc1c(O)[nH]c2ccccc12	-2.7%	10.8%	20µM*	-1.3%	-6.0
CN1OC[C@@H]2CN(Cc3cc(Cl)cc(Cl)c3)[C@H](c3cccc(Br)c3)C[C@@H]21	x	0.9%	x	20.0%	-29.3
COc1ccc2cc(C(=O)NCc3ccco3)c(=Nc3ccc(C(=O)O)cc3)oc2c1	2.82µM*	-3.1%	1.12µM*	-11.3%	-11.2
Cc1ccc(C)c(N(C)S(=O)(=O)c2ccc3[nH]cc(C(=O)NC4CCCC4)c(=O)c3c2)c1	x	2.6%	x	x	x
COc1ccc(-c2csc(Nc3ncccc3C)n2)cc1OC	-27.2%	-8.4%	3.55µM*	-10.6%	-15.9
Cc1cc(C)c2c(c1)C1C=CCC1C(C(=O)O)N2 (stereo not drawn)	x	x	x	x	22.2
COC(=O)c1sccc1NC(=O)CN(C)NS(=O)(=O)c1ccc(F)cc1	-2.7%	-5.3%	-9.4%	-22.2%	-2.9
Fc1ccc(CNC(=S)Nc2ccc(OC(F)F)cc2)cc1	u	-2.8%	11.2µM*	0.1%	0.8
Nc1nn(S(=O)(=O)c2ccccc2)cc1-c1ccc([N+](=O)[O-])cc1	35.5µM*	-3.5%	u	-42.3%	-1.5
Cc1cc(Cl)ccc1NC(=O)CN(C)C1=NS(=O)(=O)c2ccccc21	x	5.9%	x	-17.1%	-10.0
CCc1ccc(CCC(=O)Nc2nccs2)o1	3.7%	-4.9%	-26.0%	-7.2%	-2.3
CCOC(=O)c1ccccc1NC(=O)CN(c1ccccc1OC)S(=O)(=O)c1ccc(C)cc1	x	3.6%	x	x	x
N=C1/C(=C/c2cccn2CCOc2ccccc2)C(=O)N=C2SC=C(c3ccccc3)N12	-5.1%	15.3%	-1.3%	-15.0%	16.9
Cc1cc(C)c(OCC(=O)Nc2nc(-c3ccccn3)cs2)c(C)c1	u	4.3%	2.82µM*	-29.8%	13.2
COc1ccc(-c2nnn(CCC(=O)O)n2)cc1	-57.0%	11.0%	2.24µM*	18.5%	-18.1
Nc1ccc(Nc2nc3ccccc3[nH]2)cc1	-21.7%	-0.5%	14.9%	15.2%	2.9
O=C(CCN1C(=O)/C(=C/c2cccs2)SC1=S)NC1=NCCS1	u	5.3%	15.8µM*	-19.4%	7.6
CC(C)(C)OC(=O)N[C@@H](Cc1ccccc1)c1nnc(S(=O)(=O)Cc2ccccc2)o1	4.47µM*	x	4.47µM*	x	x
O=C(NCc1ccccn1)C1CCCN(S(=O)(=O)c2cc(Cl)ccc2Cl)C1 (stereo not drawn)	x	9.3%	x	-57.4%	-83.2*
CC(C)C[C@H](NC(=O)c1nc[nH]c1C(=O)N[C@@H](CCCCN)C(=O)OC(C)(C)C)C(=O)OC(C)(C)C	x	0.5%	x	16.2%	-4.7
Cc1cccc(NNC(N)=S)c1	10µM*	-2.0%	u	-6.3%	-2.5
CCCN1CNC(=S)N(c2ccccc2OC)C1	-23.2%	-0.7%	u	-28.2%	-1.1
COc1ccc(Nc2nc(Nc3ccc(OC)cc3)nc(-n3[nH]c(=O)c(C)c3C)n2)cc1	3.98µM*	0.6%	1.26µM*	0.9%	16.6
CCCCCN=Cc1c(C)[nH]n(-c2nc3ccccc3s2)c1=O	u	-5.2%	10µM*	2.2%	u
CCN(CC)S(=O)(=O)c1ccc2c(c1)nc(CN(C)C(=O)Nc1ccc(F)cc1)n2C	x	11.0%	x	x	x
O=c1c2ccccc2ncn1Cc1ccccc1	-12.3%	1.6%	14.6%	2.9%	-10.1
COc1ccc(/C=C/C(=O)c2ccc(C)s2)cc1	17.1%	x	-38.1%	x	x
COc1ccc(-c2cnnc(N/N=C/c3ccc(O)cc3)n2)cc1	-0.1%	-0.6%	3.1%	7.1%	-25.0
